# Laboratory results as given in PubChem BioAssay.
# Active and inactive are the calls of the source. Unless noted, the rule behind the calls is not given here.
# Legend:
# [1] = compounds binding Alexa647 anti-His antibody – biochemical, small-molecule microarray, 635 nm fluorescence, artefact control for SMM control protein annotation, primary screen (AID 1128); conditions: higher = more signal;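 note: score merges feature fluorescence with signal-to-noise for each printed compound spot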
# [2] = tested on: Human papillomavirus type 1a E7 protein (residues 1-88); test: HPV1a E7 small-molecule binders, primary screen, biochemical, small-molecule microarray, residues 1-88, 635 nm (AID 1129); conditions: small-molecule microarray binding, fluorescence 635 nm; higher = more signal
# [3] = target: Focal adhesion kinase 1 (Homo sapiens) (UniProt Q05397); test: PTK2 protein binding on printed compound slides – biochemical, small-molecule microarray, 635/667 nm fluorescence, BSA, DTT, primary screen (AID 1130); conditions: 635 nm fluorescence, higher = more signal;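 note: composite of spot emission at 667 nm and signal to noise over triplicate slides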
# [4] = tested on: Fibrinogen (Alexa647-labelled); test: Alexa647-fibrinogen binding to printed small molecules – biochemical, small-molecule microarray, 635/667 nm fluorescence, artefact control for SMM control-protein annotation, profiling panel (AID 1131); conditions: fibrinogen-A647 binding fluorescence, higher = more signal;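 note: z-score merges 667 nm fluorescence with per-spot signal-to-noise over triplicate slides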
# [5] = target: Follistatin (Homo sapiens) (UniProt P19883); test: FST protein binding to printed compounds – biochemical, small-molecule microarray, 635/667 nm fluorescence, primary screen (AID 1132); conditions: 635 nm fluorescence, higher = more signal
# [6] = target: Fibroblast growth factor 2 (Homo sapiens) (UniProt P09038); test: basic fibroblast growth factor binding to printed compounds – biochemical, small-molecule microarray, 635/667 nm fluorescence, primary screen (AID 1133); conditions: FGF2, fluorescence 635/667, higher = more signal
# [7] = JC-1 mitochondrial potential readout, lung cancer cells – cell-based, A549, JC-1 fluorescence, basal, 24 h, 100 nL, profiling panel (AID 1138); conditions: higher = more signal;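 note: A549 lung adenocarcinoma cells under basal conditions with no added stimulus; test concentration not given here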
# Lefty1 = Lefty1 protein binding to printed compounds – biochemical, small-molecule microarray, 635/667 nm fluorescence, primary screen (AID 1139); conditions: fluorescence 635/667, higher = more signal
# [8] = tested on: wheat germ agglutinin (Triticum aestivum), Alexa647-labelled; test: Alexa647-WGA lectin binding to printed small molecules – biochemical, small-molecule microarray, 635/667 nm fluorescence, artefact control for SMM control-protein annotation, profiling panel (AID 1140); conditions: WGA-A647 binding, 635 nm fluorescence, higher = more signal;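 note: score merges 667 nm feature emission with signal to noise over triplicate slides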
# [9] = target: Luciferin 4-monooxygenase (Photinus pyralis) (UniProt P08659); test: inhibition of purified Photinus pyralis luciferase – biochemical, luminescence, purified enzyme, 2006 set, primary screen (AID 1141); conditions: purified firefly luciferase, SteadyGlo luminescence, 30 min; higher = more signal, called active from +8 up or from −8 down;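 note: cell-free assay with purified firefly luciferase at 100 ng per well in PBS; test concentration not given here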
# [10] = tested on: Wnt5a (protein binding on small-molecule microarray); test: small molecules binding Wnt5a protein – biophysical, small-molecule microarray, 635/667 nm fluorescence, primary screen (AID 1142); conditions: 635 nm fluorescence, higher = more signal;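 note: fluorescence read at 667 nm with signal to noise per printed feature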
# [11] = ATP-based viability of Huh7 replicon cells – cell-based, CellTiter-Glo luminescence, basal, 48 h, cytotoxicity control for HCV replication inhibitor project, primary screen (AID 1143); conditions: higher = more signal, called active from +8 up or from −8 down;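 note: Huh7 hepatoma cells carrying a hepatitis C replication reporter with no stimulus; test concentration not given here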
# [12] = Pseudomonas biofilm growth suppression – PAO1 strain, BacTiter-Glo luminescence, LB-PBS, primary screen (AID 1144); conditions: P. aeruginosa PAO1 biofilm, 12 h, higher = more signal
# [13] = basal CRE-LacZ reporter activity in PC12 – cell-based, unstimulated, primary screen (AID 1145); conditions: no forskolin, luminescence, 4.5 h, higher = more signal, called active from +8 up or from −8 down
# [14] = forskolin-driven CRE-LacZ activity in PC12 – cell-based, CRE-LacZ reporter, forskolin-stimulated, primary screen (AID 1146); conditions: luminescence, 4.5 h, higher = more signal, called active from +8 up or from −8 down;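 note: PC12 cells with 6xCRE LacZ reporter stimulated by forskolin 10 µM; beta-galactosidase reporter signal reflecting CREB driven transcription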
# [15] = target: Streptavidin (Streptomyces avidinii) (UniProt P22629); test: compounds binding control protein streptavidin – biophysical, small-molecule microarray, 635/667 nm fluorescence, artefact control for SMM compound annotation, primary screen (AID 1147); conditions: higher = more signal;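 note: signal reflects streptavidin binding to arrayed compounds as a control protein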
# [16] = probe aInhba binding on compound microarray – biochemical, small-molecule microarray, 635/667 nm fluorescence, primary screen (AID 1148); conditions: higher = more signal;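 note: score merges 667nm spot fluorescence with signal-to-noise for antibody binding to printed compounds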
# Torsin-1A (Homo sapiens) [17] = target: Torsin-1A (Homo sapiens) (UniProt O14656); test: TOR1A wild-type binding on microarray – cell lysate, small-molecule microarray, lysate, 635/667 nm, primary screen (AID 1149); conditions: COS7 hTOR1A-WT lysate, 635 nm fluorescence, higher = more signal
# Torsin-1A (Homo sapiens) [18] = target: Torsin-1A (Homo sapiens) (UniProt O14656); test: torsin A mutant lysate binding on microarrays – cell lysate, small-molecule microarray, COS7 lysate, 635/667 nm fluorescence, primary screen (AID 1150); conditions: COS7 hTOR1A mutant lysate, 635 nm fluorescence, higher = more signal;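 note: score pools 667 nm emission and signal to noise measuring lysate protein binding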
# [19] = tested on: Sonic hedgehog protein (Shh); test: Sonic hedgehog microarray binding compounds – biochemical, small-molecule microarray, 635/667 nm fluorescence, primary screen (AID 1151); conditions: 635 nm fluorescence, higher = more signal;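 note: Shh protein binding to compounds spotted on small-molecule microarray slides; score combines spot fluorescence intensity with signal-to-noise across triplicate slides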
# Torsin-1A (Homo sapiens), sequence (O14656 whole entry, looked up): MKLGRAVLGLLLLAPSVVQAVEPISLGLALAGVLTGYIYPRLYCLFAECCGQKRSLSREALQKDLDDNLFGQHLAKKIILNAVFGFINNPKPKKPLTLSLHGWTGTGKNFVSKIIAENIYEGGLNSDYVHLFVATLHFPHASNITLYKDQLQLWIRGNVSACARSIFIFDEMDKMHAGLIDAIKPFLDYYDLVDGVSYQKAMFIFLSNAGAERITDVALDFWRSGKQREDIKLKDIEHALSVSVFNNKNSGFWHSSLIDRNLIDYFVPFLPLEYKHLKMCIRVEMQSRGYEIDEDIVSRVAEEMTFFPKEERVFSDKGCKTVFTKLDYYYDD
# Follistatin (Homo sapiens), sequence (P19883 whole entry, looked up): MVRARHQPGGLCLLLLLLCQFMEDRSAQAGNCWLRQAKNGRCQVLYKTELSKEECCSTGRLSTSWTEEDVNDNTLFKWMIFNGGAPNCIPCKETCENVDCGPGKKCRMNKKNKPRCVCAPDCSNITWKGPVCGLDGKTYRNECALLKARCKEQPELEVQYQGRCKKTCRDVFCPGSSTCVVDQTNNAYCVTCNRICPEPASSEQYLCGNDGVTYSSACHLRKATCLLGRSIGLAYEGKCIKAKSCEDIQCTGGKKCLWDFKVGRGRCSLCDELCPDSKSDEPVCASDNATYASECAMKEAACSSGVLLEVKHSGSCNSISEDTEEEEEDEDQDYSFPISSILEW
# Focal adhesion kinase 1 (Homo sapiens), sequence (Q05397 whole entry, looked up): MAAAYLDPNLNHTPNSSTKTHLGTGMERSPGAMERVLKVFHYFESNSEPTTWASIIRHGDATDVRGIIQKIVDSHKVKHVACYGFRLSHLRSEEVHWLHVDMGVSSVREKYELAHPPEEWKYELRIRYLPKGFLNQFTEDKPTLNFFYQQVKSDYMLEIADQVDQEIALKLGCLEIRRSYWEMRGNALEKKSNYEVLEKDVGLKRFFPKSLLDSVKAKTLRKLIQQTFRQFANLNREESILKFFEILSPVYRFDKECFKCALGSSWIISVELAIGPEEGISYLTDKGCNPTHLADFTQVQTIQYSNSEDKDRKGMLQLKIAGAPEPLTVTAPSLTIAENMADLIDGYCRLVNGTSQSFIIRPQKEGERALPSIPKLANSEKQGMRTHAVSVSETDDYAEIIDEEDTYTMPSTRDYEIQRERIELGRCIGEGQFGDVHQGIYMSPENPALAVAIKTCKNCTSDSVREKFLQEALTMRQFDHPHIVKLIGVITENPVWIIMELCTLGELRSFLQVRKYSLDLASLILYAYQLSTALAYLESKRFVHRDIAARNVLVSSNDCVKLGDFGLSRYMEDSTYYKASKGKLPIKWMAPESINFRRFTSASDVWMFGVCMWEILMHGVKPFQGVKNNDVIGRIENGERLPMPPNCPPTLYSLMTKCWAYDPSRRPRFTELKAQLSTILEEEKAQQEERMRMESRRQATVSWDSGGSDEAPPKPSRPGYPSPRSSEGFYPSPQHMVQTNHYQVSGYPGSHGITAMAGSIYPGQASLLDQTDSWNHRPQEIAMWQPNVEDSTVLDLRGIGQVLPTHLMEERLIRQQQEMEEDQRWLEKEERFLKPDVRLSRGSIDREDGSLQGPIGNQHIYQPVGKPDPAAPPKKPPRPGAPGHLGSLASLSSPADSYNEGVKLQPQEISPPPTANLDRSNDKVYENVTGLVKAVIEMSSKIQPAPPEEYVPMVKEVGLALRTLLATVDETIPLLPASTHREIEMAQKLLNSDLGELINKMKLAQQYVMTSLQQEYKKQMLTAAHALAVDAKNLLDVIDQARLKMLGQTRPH
# Streptavidin (Streptomyces avidinii), sequence (P22629 whole entry, looked up): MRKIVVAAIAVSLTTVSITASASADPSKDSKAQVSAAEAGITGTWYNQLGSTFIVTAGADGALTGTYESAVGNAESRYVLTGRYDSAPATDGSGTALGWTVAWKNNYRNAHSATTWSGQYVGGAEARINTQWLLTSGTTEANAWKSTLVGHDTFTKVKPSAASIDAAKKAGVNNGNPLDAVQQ
# Fibroblast growth factor 2 (Homo sapiens), sequence (P09038 whole entry, looked up): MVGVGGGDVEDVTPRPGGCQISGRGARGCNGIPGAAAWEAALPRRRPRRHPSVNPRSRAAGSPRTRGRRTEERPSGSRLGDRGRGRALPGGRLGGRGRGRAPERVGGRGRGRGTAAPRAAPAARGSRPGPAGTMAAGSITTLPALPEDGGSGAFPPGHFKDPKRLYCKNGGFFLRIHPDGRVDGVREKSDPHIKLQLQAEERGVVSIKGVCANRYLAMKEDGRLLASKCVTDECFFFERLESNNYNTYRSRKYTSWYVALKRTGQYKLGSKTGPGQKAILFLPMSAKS
# Luciferin 4-monooxygenase (Photinus pyralis), sequence (P08659 whole entry, looked up): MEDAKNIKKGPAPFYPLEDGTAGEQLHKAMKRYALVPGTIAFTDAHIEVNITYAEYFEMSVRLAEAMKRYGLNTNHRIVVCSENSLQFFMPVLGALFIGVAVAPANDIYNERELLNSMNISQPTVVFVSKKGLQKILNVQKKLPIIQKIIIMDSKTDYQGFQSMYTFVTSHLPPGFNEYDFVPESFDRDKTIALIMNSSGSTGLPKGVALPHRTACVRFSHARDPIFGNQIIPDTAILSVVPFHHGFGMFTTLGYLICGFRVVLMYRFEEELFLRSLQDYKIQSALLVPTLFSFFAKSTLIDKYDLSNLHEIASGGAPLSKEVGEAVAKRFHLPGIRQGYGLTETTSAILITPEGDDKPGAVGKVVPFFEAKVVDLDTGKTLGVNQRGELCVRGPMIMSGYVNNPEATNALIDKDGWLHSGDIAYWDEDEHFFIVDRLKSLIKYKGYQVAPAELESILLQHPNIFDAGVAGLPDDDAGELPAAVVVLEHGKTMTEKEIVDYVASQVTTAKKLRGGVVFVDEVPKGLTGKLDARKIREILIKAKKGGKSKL
Compound,composite z-score [1],composite z-score [2],composite z-score [3],composite z-score [4],composite z-score [5],composite z-score [6],z-score [7],composite z-score (Lefty1),composite z-score [8],z-score [9],composite z-score [10],z-score [11],z-score [12],z-score [13],z-score [14],composite z-score [15],composite z-score [16],composite z-score (Torsin-1A (Homo sapiens) [17]),composite z-score (Torsin-1A (Homo sapiens) [18]),composite z-score [19]
COC(=O)[C@@]1(Cc2ccc(F)cc2)[C@H]2c3cc(C(=O)N(C)C)n(Cc4ccc(OC(F)(F)F)cc4)c3C[C@H]2CN1C(=O)c1ccccc1,0.348,0.626,0.0291,0.572,0.216,0.016,0.561,-0.182,0.341,1.6 (inactive),0.0007,0.875 (inactive),-0.362 (inactive),0.397 (inactive),0.391 (inactive),0.686,0.0633,0.296,0.569,-0.817
O=C1CS(=O)(=O)C(c2cccc([N+](=O)[O-])c2)N1c1ccccc1 (stereo not given),1.67,1.16,0.596,0.522,0.469,0.698,1.53,-0.269,0.909,-1.61 (inactive),0.388,-1.67 (inactive),-1.16 (inactive),-0.231 (inactive),-1.44 (inactive),0.392,1.03,0.909,0.655,0.781
CN1C(=O)C2C=CC(C(O)c3cccn3C)N(Nc3ccc([N+](=O)[O-])cc3[N+](=O)[O-])C2C1=O (stereo not given),0.421,0.414,0.0533,-0.232,-0.201,0.275,0.0408,-0.583,0.408,0.679 (inactive),0.28,0.515 (inactive),-0.255 (inactive),1.4 (inactive),1.36 (inactive),0.724,0.188,0.799,0.437,-0.0299
COCCCNC(=O)[C@@]1(Sc2ccc(C)cc2)CC(=O)N(C2Cc3ccccc3C2)[C@@H]1c1ccc(CO)cc1,0.72,0.336,-0.296,-0.841,-1.22,-1.35,-0.318,-1.1,-1.47,0.925 (inactive),-0.228,-4.69 (inactive),-1.03 (inactive),0.685 (inactive),1.95 (inactive),-1.17,-0.327,-1.86,-1.35,-1.45
COC(=O)[C@@]1(Cc2ccc(F)cc2)[C@H]2c3cc(C(=O)N4CCCC4)n(Cc4ccc(C)c(F)c4F)c3C[C@H]2CN1C(=O)c1ccccc1,1.39,0.821,0.572,0.511,-0.115,-0.132,-0.494,-0.605,0.921,-12.5 (active),-0.175,-0.944 (inactive),-0.298 (inactive),1.15 (inactive),-0.177 (inactive),-0.286,0.12,-0.259,-0.407,-0.472
CC(C)[Si](C#CCCCC#N)(O[C@H](c1ccccc1)c1cn(Cc2ccccc2)nn1)C(C)C,1.01,0.694,-0.359,0.534,0.793,0.725,0.408,0.809,0.235,-0.254 (inactive),0.125,-0.507 (inactive),-0.319 (inactive),0.773 (inactive),-0.0473 (inactive),0.62,-0.157,0.148,0.194,0.531
COc1cc(OC)c(C(O)C2C=CC3C(=O)N(Cc4ccccc4)C(=O)C3N2n2cnnc2)cc1Br (stereo not given),2.21,1.17,0.381,0.973,1.03,-0.148,-1.08,0.363,1.02,0.647 (inactive),0.25,-3.56 (inactive),-0.664 (inactive),0.677 (inactive),-1.4 (inactive),1.22,-0.0087,2.73,2.4,0.116
CC(=O)NCCCC[C@@H]1NC(=O)[C@@H]2C[C@H](C(=O)NCCCCCN)[C@H](c3ccc(O)cc3)N2C1=O,0.367,1.19,0.445,0.671,1.33,1.24,-0.664,1.58,0.283,-0.399 (inactive),0.66,-0.224 (inactive),0.268 (inactive),0.285 (inactive),-0.389 (inactive),0.977,0.221,1.14,1.54,1.52
CC(C)NC(=O)[C@@]1(c2ccc([N+](=O)[O-])cc2)CC(=O)N(C2CCCCC2)[C@@H]1c1ccc(CO)cc1,2.4,1.17,0.959,0.729,1.28,0.584,0.438,1.29,0.965,1.46 (inactive),0.34,-2.26 (inactive),-0.177 (inactive),1.09 (inactive),-0.0351 (inactive),0.119,-0.12,0.574,0.5,1.68
CCCCC=C[C@@H](NC(=O)OCc1ccccc1Cl)c1ccccc1,0.361,1.25,0.128,0.979,1.19,-0.172,-1.55,0.868,0.385,0.488 (inactive),1.45,-0.392 (inactive),-0.146 (inactive),0.394 (inactive),1.02 (inactive),0.484,0.592,-0.266,0.665,0.62
